# A549 viability: Nrf2 qHTS screen for inhibitors: counterscreen for cytotoxicity; A549 ARE-Fluc cells, CellTiter-Fluor viability, 18-24 h; Potency, µM (titrated, usually from 46 µM), for inactives: at the top dose activity change, negative = cytotoxicity, actives largely listed as inhibitors; 390,000 compounds, 0.16% hits; AID 504648, 2011; further: on the % scale 0 is the no-effect control and ±100 the full control effect
#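 Cytotoxicity counterscreen: CellTiter-Fluor fluorescence was measured in A549 ARE_Fluc cells after 18-24 h of compound exposure in a concentration series. The subsequent BugLite luminescent read reports ARE-luciferase activity.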
# rTrxR1 inhibitor: qHTS Assay for Inhibitors of Mammalian Selenoprotein Thioredoxin Reductase 1 (TrxR1): qHTS. Thioredoxin reductase 1, cytoplasmic (Rattus norvegicus), O89049. recombinant rTrxR1, NADPH fluorescence consumption, selenite substrate. Potency, µM (highest dose often 114 µM), inactives show at the highest dose activity change, negative = inhibition, hits mostly inhibitors. 390,000 compounds, 1% hits; further: on the % scale 0 is the no-effect control and ±100 the full control effect; nearly all actives have a fitted effect of over 65% in size
#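 Rat TrxR1 (90 nM in the dispensed reagent) was pre-reduced with 400 uM NADPH for 5 min at room temperature, then incubated with compound for 15 min. After 400 uM selenite was added, NADPH fluorescence (Ex 340/Em 450 nm) was followed for 8 min.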
# Nrf2 ARE act: qHTS of Nrf2 Activators | AREc32 ARE-luciferase reporter (MCF7-derived line), luminescence, 24 h | Potency, µM (top dose mostly 46.1 µM), for inactives: at the top dose activation, usual class: activators | 410,000 compounds, 0.31% hits; further: % of control where 0% means no effect; nearly all actives have a fitted effect of over 65% in size
#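 AREc32 cells carrying an ARE-driven firefly luciferase reporter were seeded at 1000 cells/well in OPTI-MEM with 5% FBS, then exposed to compound for 24 hr at 37 deg C. Luminescence was read with Steady-Glo after 30 min at RT.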
# GALK inh: qHTS Assay for Inhibitors of Human Galactokinase (GALK); Purified GALK, Kinase-Glo residual ATP luminescence; Potency, µM (doses to about 57.5 µM), for the others: at the top dose activity change, negative = inhibition, usual class: inhibitors; 270,000 compounds, 0.007% hits; AID 1868, 2009; further: on the % scale 0 is the no-effect control and ±100 the full control effect
# Target sequence (P51570 whole entry, looked up): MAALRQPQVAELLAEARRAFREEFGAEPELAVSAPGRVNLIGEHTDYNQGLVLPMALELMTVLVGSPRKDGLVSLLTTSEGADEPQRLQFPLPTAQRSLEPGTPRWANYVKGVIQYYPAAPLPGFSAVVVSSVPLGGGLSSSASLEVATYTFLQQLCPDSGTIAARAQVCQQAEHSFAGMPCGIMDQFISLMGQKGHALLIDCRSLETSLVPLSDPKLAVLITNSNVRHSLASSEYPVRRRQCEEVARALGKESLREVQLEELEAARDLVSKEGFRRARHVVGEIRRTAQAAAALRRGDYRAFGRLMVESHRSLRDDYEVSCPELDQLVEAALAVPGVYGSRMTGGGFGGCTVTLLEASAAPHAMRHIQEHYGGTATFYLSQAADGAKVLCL
#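 Quantitative HTS: GALK 5 nM, ATP 35 uM, galactose 100 uM, 1 h room temperature, then luciferase-based ATP detection.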
# Nrf2 block: Nrf2 qHTS screen for inhibitors | Potency, µM (titrated, usually from 46 µM), without a hit: at the top dose activity change, negative = inhibition, usual class: inhibitors | 360,000 compounds, 2.1% hits | AID 504444, 2011 | A549 ARE-Fluc reporter, luciferase luminescence, 18-24 h; further: on the % scale 0 is the no-effect control and ±100 the full control effect; nearly all actives have a fitted effect of over 60% in size
#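 Nrf2 function is reported as luminescence of an ARE-controlled luciferase in A549 cells. Compounds were tested at several concentrations, and a CellTiter-Fluor read on the same wells flagged cytotoxicity.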
# TrxR1 substrate: qHTS Assay for Substrates of Mammalian Selenoprotein Thioredoxin Reductase 1 (TrxR1): qHTS; Potency, µM (doses to about 114 µM), inactives show at the top dose activity change, negative = substrate turnover; AID 588456, 2011; 390,000 compounds, 0.01% hits; purified TrxR1 substrate turnover, NADPH consumption readout; Thioredoxin reductase 1, cytoplasmic (Rattus norvegicus), O89049; further: on the % scale 0 is the no-effect control and ±100 the full control effect; nearly all actives have a fitted effect of over 50% in size
#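 Rat TrxR1, dispensed at 90 nM, was prereduced with 400 uM NADPH (final) for 5 min at ~22 deg C, then incubated with compound 15 min before 400 uM selenite. A first-read NADPH fluorescence drop versus no-compound background flagged substrates.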
# * marks the source's active call; other numbers are inactive results; u = inconclusive; x = not tested or not shown; [ ] = remark or other dose. A selection: hits, their analogues and other compounds. The true share with any hit is near 3%. The call rests on the fitted dose curve; in most records, active means well fitted curve in the direction sought with a large enough effect; inconclusive means small, poorly fitted or top-dose-only effect, or another doubt; inactive means no such curve, though single readings can be large; an effect the other way counts as inactive or inconclusive. Potency means the concentration at half of the fitted maximal effect.
SMILES,A549 viability,rTrxR1 inhibitor,Nrf2 ARE act,GALK inh,Nrf2 block,TrxR1 substrate
COc1cc2ncc(S(=O)(=O)c3ccccc3)c(N3CCCC(C)C3)c2cc1OC (stereo not given),u,6%[57.1 µM],-5%,x,23µM*,-1%[57.1 µM]
CCCCN(C(=O)/C=C/c1ccco1)c1c(N)n(CCC)c(=O)[nH]c1=O,-10%,-8%[57.1 µM],0%,6%,4%,-13%
CC(=O)c1cccc(N=c2scc(-c3ccc(S(=O)(=O)N4CCOCC4)cc3)n2CCO)c1,-1%,6%,8%,x,15µM*,1%
O=C(CCCc1nc(-c2ccc(Cl)cc2)no1)Nc1cccnc1,x,12%,-1%,-3%,10µM*,5%
O=C(c1ccccc1)n1c(=O)c(F)cn(COCCBr)c1=O,-6%,45µM*,0%,7%,-9%,9%
CCCOc1ccc(C2C(C(=O)c3cc4ccccc4o3)=C(O)C(=O)N2c2cc(C)on2)cc1OC (stereo not given),-28%,-7%,0%,3%,u,-12%
Cc1cccc(OCC(=O)Nc2ccc3c(c2)nc(CCN2CCC(C)CC2)n3C)c1,u,10%,13%,-1%,-24%,6%
O=C1c2ccccc2C(=O)N1c1cccc(=O)[nH]1,-7%,x,x,x,-15%,x
Cc1cc(C(Br)(Br)Br)nc2ccccc12,x,3.2µM*,x,x,x,5%
CN(C)C=NC(=O)c1cc2c(n(-c3ccccc3)c1=O)CC(C)(C)CC2=O,-6%,3%,-1%,x,-15%,118%
COc1ccc(N=Cc2nc(-c3ccccc3)oc2OC(C)=O)cc1,u,13µM*,7%,4%,u,7%
CC(C)(C)n1ncc2c(=O)n(Cc3ccccc3Cl)cnc21,x,1%,x,x,x,-2%
COc1cccc(C(=O)C(C#N)=C(SC)SC)c1,-12%,20µM*,10%,-1%,u,-1%
COc1ccc(C(=O)CCN(C)C)c2ccccc12,x,0.4µM*,x,x,x,1%
O=[N+]([O-])c1ccc(O/N=[N+](\[O-])N2CCN(c3ncccn3)CC2)c([N+](=O)[O-])c1,x,14µM*,x,x,x,10%[0.457 µM]
O=C1CC(Sc2nnnn2-c2ccccc2)C(=O)N1c1cccc(Cl)c1 (stereo not given),-2%,32µM*,-3%,1%,-18%,-1%
O=C(NNC(=O)c1ccccc1[N+](=O)[O-])c1ccc(NS(=O)(=O)c2cccs2)cc1,0%,1%,0%,7%,5%,-5%
CCOc1ccc2nc(N(CCN(CC)CC)C(=O)/C=C/c3cccs3)sc2c1,-26%,12%,2%,3%,-20%,0%
C=CCN=c1scc(-c2ccc(F)cc2)n1/N=C/c1ccccn1,-10%,-8%,5%,-1%,u,-4%
Cc1nn(C(C)C(=O)NC2CCC(C)CC2)c(=O)c2c1sc1ccccc12 (stereo not given),u,7%,4%,x,u,6%
COc1ccccc1C1CC(c2cccs2)=Nc2ccccc2S1 (stereo not given),0%,5%,18µM*,-1%,16%,-2%

# Screening results as filed in PubChem.
